A short description of assay [1]: optical density shifts of acrAB sulA E. coli – strain DRC41, OD650, 48 h, E. coli filamentation inducer project, primary screen (AID 1152).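 Note: E. coli MC1000 strain DRC41 lacking acrAB efflux pump and sulA.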 The settings on record: higher = more signal, called active from +8 up or from −8 down.
Assay [2] in a line: probe aLefty1 binding on compound microarray – biochemical, small-molecule microarray, 635/667 nm fluorescence, primary screen (AID 1153).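 Note: score merges spot fluorescence with signal-to-noise ratio from the scanned slide images.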 Particulars: higher = more signal.
Assay [3] in a line: plasmodial surface anion channel blockers, osmotic lysis – cell-based, P. falciparum Indochina, OD700, 1 h, primary screen (AID 1154). Particulars: P. falciparum Indochina infected RBC osmotic lysis, higher = more signal, called active from +8 up or from −8 down.
Assay [4] can be described thus: plasmodial surface anion channel blockers, osmotic lysis – cell-based, P. falciparum Indochina, OD700, 2 h, primary screen (AID 1155).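 Note: lysis reports solute entry through the parasite surface anion channel PSAC.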 The settings on record: P. falciparum Indochina infected erythrocytes, higher = more signal, called active from +8 up or from −8 down.
Assay [5] can be described thus: changes in parasitized red cell lysis, either direction – P. falciparum Indochina, OD700, 3 h, PSAC antagonist project, primary screen (AID 1156). The settings on record: P. falciparum-infected erythrocytes, osmotic lysis, higher = more signal, called active from +8 up or from −8 down.
Assay [6] can be described thus: plasmodial surface anion channel blockers, osmotic lysis – cell-based, P. falciparum Indochina, OD700, 18 h, primary screen (AID 1157). The settings on record: P. falciparum Indochina infected erythrocytes, osmotic lysis OD700, 18 h; higher = more signal, called active from +8 up or from −8 down.
Assay [7] in a line: S6 kinase pathway phospho-S6 level changes – cell-based, A549, cytoblot, luminescence, serum-stimulated, primary screen (AID 1158).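 Note: serum-stimulated A549 lung adenocarcinoma cells; signal is phosphorylated S6 detected by cytoblot immunostaining with HRP secondary.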 Particulars: 5 h, higher = more signal.
Assay [8] addresses NADPH oxidase 2 (Homo sapiens) (UniProt P04839). The experiment in a line: compounds shifting NOX2 Amplex Red fluorescence – cell-based, HEK293-NOX2, PMA-stimulated, NOX inhibitor project, primary screen (AID 1159). Note: test concentration not given here. The settings on record: 45 min, higher = more signal, called active from +8 up or from −8 down.
The target in assay [9] is NADPH oxidase 4 (Homo sapiens) (UniProt Q9NPH5). In words: compounds shifting NOX4 Amplex Red fluorescence – cell-based, HEK293-NOX4, tetracycline-induced, NOX inhibitor project, primary screen (AID 1160). The settings on record: HEK293-NOX4, Amplex Red H2O2 fluorescence, 45 min; higher = more signal, called active from +8 up or from −8 down.
The target in assay [10] is NADPH oxidase 5 (Homo sapiens) (UniProt Q96PH1). In words: compounds shifting NOX5 Amplex Red fluorescence – cell-based, HEK293-NOX5, NOX inhibitor project, primary screen (AID 1161). Particulars: HEK293-NOX5, ionomycin, 45 min, higher = more signal.
Assay [11] in a line: compound effects on lung adenocarcinoma cell viability – A549, calcein-AM fluorescence, 48 h, basal, profiling panel (AID 1162). Note: test concentration not given here. Particulars: higher = more signal.
Assay [12] can be described thus: compound effects on differentiated 3T3-L1 adipocyte viability – cell-based, 3T3-L1 adipocytes, calcein-AM fluorescence, 48 h, basal, profiling panel (AID 1163). Note: test concentration not given here. Particulars: 3T3-L1 adipocytes viability, higher = more signal.
The nature of assay [13]: compound effects on hepatocellular carcinoma cell viability – HepG2, calcein-AM fluorescence, 48 h, basal, profiling panel (AID 1164). Note: test concentration not given here. Particulars: higher = more signal.
Assay [14] in a line: compound effects on multiple myeloma cell viability – MM1S, calcein-AM fluorescence, 48 h, basal, profiling panel (AID 1165).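 Note: viability of MM1S multiple myeloma cells under basal unstimulated conditions; test concentration not given here.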 The settings on record: higher = more signal.
Assay [15] in a line: calcein-AM signal in unstimulated myeloma cells – cell-based, calcein-AM fluorescence, 48 h, PK04 Diversity Set, profiling panel (AID 1166).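 Note: cells grown under basal conditions without added stimulus; test concentration not given here.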 Particulars: RPMI8226 myeloma viability, higher = more signal.
The nature of assay [16]: JC-1 mitochondrial signal, unstimulated HepG2 cells – cell-based, JC-1 fluorescence, 24 h, 100 nL compound, profiling panel (AID 1167). Note: test concentration not given here. The settings on record: HepG2 mitochondrial potential, higher = more signal.
The nature of assay [17]: JC-1 mitochondrial signal, unstimulated adipocytes – cell-based, JC-1 fluorescence, 3T3-L1 adipocytes, 24 h, 100 nL compound, profiling panel (AID 1168). Note: test concentration not given here. The settings on record: JC-1 mitochondrial fluorescence, higher = more signal, called active from +8 up or from −8 down.
A short description of assay [18]: JC-1 mitochondrial signal, unstimulated myeloma cells – cell-based, JC-1 fluorescence, RPMI8226, 24 h, 100 nL compound, profiling panel (AID 1169). Note: test concentration not given here. Particulars: JC-1 mitochondrial potential fluorescence, higher = more signal.
Assay [19] can be described thus: JC-1 mitochondrial signal, unstimulated MM1S myeloma – cell-based, JC-1 fluorescence, 24 h, 100 nL compound, profiling panel (AID 1170). Note: test concentration not given here. Particulars: MM1S mitochondrial potential, higher = more signal.
Assay [20] can be described thus: resazurin metabolic signal in A549 cells – cell-based, resazurin fluorescence, 24 h, PK04 Diversity Set, profiling panel (AID 1171). Note: test concentration not given here. Particulars: A549 viability, higher = more signal, called active from +8 up or from −8 down. (In general: Resazurin is reduced to fluorescent resorufin, in cell work by metabolically active cells.)

Z-score and composite z-score data for five molecules are collected here from PubChem BioAssay.

Calls of active or inactive are those of the source.

Sequence of NADPH oxidase 4 (Homo sapiens) (Q9NPH5 whole entry, looked up): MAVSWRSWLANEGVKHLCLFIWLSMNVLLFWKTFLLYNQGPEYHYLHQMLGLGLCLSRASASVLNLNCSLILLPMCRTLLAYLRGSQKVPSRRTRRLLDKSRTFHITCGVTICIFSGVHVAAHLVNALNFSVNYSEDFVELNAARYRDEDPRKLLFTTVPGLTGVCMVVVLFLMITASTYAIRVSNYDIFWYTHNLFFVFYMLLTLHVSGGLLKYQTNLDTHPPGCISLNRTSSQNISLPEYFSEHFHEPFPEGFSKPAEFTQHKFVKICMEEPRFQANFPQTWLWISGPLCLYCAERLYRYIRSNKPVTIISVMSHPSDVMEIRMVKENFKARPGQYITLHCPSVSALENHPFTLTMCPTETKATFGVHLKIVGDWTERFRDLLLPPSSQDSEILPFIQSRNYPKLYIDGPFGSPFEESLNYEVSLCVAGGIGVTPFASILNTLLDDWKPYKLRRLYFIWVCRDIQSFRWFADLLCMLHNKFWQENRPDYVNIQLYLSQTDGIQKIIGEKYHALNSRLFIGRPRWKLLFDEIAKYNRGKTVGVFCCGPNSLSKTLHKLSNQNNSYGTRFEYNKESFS
Sequence of NADPH oxidase 5 (Homo sapiens) (Q96PH1 whole entry, looked up): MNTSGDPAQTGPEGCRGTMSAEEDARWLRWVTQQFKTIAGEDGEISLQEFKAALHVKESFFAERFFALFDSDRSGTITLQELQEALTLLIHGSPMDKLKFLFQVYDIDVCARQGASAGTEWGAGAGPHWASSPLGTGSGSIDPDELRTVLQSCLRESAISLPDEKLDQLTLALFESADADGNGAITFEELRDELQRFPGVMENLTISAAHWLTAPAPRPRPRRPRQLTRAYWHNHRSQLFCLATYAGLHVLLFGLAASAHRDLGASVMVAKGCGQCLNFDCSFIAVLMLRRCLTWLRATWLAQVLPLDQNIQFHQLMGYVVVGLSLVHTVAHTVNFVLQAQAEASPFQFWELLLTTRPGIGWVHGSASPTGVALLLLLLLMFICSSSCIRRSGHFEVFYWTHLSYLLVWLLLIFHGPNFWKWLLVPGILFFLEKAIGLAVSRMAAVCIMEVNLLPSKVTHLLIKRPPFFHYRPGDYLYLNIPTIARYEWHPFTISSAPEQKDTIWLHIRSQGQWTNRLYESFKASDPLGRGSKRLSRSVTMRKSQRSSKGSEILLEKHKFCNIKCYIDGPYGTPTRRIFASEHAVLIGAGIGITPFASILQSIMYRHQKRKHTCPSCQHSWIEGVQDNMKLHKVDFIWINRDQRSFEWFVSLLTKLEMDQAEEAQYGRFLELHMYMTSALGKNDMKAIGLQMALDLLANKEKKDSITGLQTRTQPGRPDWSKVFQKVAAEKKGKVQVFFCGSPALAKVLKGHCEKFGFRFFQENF
Sequence of NADPH oxidase 2 (Homo sapiens) (P04839 whole entry, looked up): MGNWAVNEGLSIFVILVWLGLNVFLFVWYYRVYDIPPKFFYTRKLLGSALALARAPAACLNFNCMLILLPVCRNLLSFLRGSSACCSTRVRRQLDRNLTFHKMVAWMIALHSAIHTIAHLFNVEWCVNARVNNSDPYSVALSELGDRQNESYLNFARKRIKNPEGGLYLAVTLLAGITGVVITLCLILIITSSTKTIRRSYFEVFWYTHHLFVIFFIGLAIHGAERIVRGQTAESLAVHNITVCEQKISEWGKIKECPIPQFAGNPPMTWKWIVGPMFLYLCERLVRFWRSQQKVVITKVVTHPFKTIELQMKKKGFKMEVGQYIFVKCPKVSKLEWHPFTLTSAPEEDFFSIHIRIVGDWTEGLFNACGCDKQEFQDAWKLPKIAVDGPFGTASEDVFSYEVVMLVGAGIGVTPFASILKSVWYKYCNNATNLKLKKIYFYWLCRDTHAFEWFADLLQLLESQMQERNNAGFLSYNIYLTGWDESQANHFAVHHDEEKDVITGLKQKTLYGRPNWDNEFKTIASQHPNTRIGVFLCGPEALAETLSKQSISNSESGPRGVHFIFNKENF

In the case of `O=C(N1CCOCC1)[C@@]1(CCS(=O)(=O)c2ccccc2)N=C(c2ccc(OCCCO)cc2)O[C@H]1c1ccccc1`, the z-score was 0.276 (inactive) in assay [1]; 30.2 (active) in [3]; 27.8 (active) in [4]; 0.265 (inactive) in assay [5]; 5.34 (inactive) in assay [6]; -0.679 in assay [7]. Further, the z-score is 0.386 (inactive) in assay [8]; 1.75 (inactive) in [9]; 1.97 in assay [10]; 0.723 in assay [11]; -0.614 in [12]; 0.491 in assay [13]. In addition, the z-score in assay [14] was 0.201; in [15], 0.614; in [16] it was 0.271; in assay [17] it was -0.277 (inactive); in assay [18] it was -0.489; in assay [19], -0.617. In assay [20], the z-score was -0.223 (inactive). The molecule also displayed a composite z-score in assay [2] of 0.446.

For the molecule `COc1cc(NN2C(C(O)c3cc(OC)c(OC)c(OC)c3)C=CC3C(=O)N(c4ccccc4)C(=O)C32)cc(OC)c1OC` (stereo not given), the z-score in assay [1] was -1.78 (inactive); in [3], 2.73 (inactive); in [4] it was -0.577 (inactive); in [5] it was 1.27 (inactive); in [6] it was -1.19 (inactive); in [7] it was 1.07. For the same molecule, the z-score in assay [8] was -3.35 (inactive); in [9], -4.26 (inactive); in assay [10] it was -6.87; in assay [11] it was -0.94; in assay [12], 0.641; in assay [13], -0.455. In addition, the z-score in assay [14] is -0.881; in assay [15], -0.373; in assay [16], -0.132; in [17] it was -0.768 (inactive); in assay [18], -0.286; in assay [19], -0.755. Moreover, the z-score in [20] is -1.11 (inactive). In addition, in assay [2], the composite z-score came to 1.02.

As for `COCCOC(=O)N1C(=O)[C@@]2(c3cc(C#Cc4ccc(OC)cc4)ccc31)[C@H](C(=O)NC[C@H](O)c1ccccc1)[C@H]1C(=O)O[C@H](c3ccccc3)[C@H](c3ccccc3)N1[C@@H]2c1ccc(OCCO)cc1`, the z-score in [1] is 1.34 (inactive); in assay [3], 5.02 (inactive); in [4], 1.45 (inactive); in [5] it was -0.191 (inactive); in assay [6] it was 0.312 (inactive); in assay [7] it was 2. The z-score in [8] is -0.756 (inactive); in [9], -2.17 (inactive); in [10], -2.61; in [11] it was -0.953; in [12] it was 0.55; in [13], -1.1. Further, the z-score in [14] was -0.915; in [15] it was -1.47; in assay [16], -1.97; in assay [17] it was 2.35 (inactive); in [18], -0.66; in [19], -1.78. The z-score in assay [20] is 1.32 (inactive). In addition, the composite z-score in assay [2] worked out at 0.179.

`C[C@@H]1ON(c2ccc(I)cc2)[C@H](c2ccc(OC(=O)OC(C)(C)C)cc2)[C@H]1C(=O)N1C(=O)OC[C@H]1Cc1ccccc1`: the z-score in assay [1] was 2.67 (inactive); in assay [3], 0.789 (inactive); in assay [4], -0.474 (inactive); in assay [5], 0.546 (inactive); in [6], -1.73 (inactive); in assay [7], 1.5. Also, the z-score in assay [8] is -5.57 (inactive); in assay [9], 0.237 (inactive); in [10], 1.39; in [11], 0.0132; in [12], 1.06; in assay [13], 1.61. Also, the z-score is -0.234 in [14]; 0.351 in assay [15]; 0.144 in assay [16]; 0.498 (inactive) in [17]; -0.366 in [18]; -1.81 in assay [19]. In addition, the z-score in [20] is 1.33 (inactive). Besides, the composite z-score in assay [2] is -0.191.

For `COCC1=C2[C@@H](CCc3ccccc3)OB(O)C[C@@H]2[C@@H]2C(=O)N(C)C(=O)[C@@H]2C1`, the z-score in assay [1] is -0.801 (inactive); in assay [3], 1.4 (inactive); in assay [4], -0.301 (inactive); in assay [5], -0.793 (inactive); in assay [6] it was -0.015 (inactive); in [7] it was -0.1. The z-score in assay [8] is -0.116 (inactive); in assay [9], 0.762 (inactive); in [10] it was 0.217; in assay [11], -0.0482; in [12], -0.184; in [13] it was -0.187. For the same molecule, the z-score is -0.145 in assay [14]; -0.126 in [15]; -1.54 in assay [16]; 0.176 (inactive) in assay [17]; -0.0658 in [18]; -0.239 in assay [19]. In assay [20], the z-score is -0.425 (inactive). The composite z-score in assay [2] was 0.0355.
